Among all 360,000 compounds or so, about 9,100 (2.5%) were called active. Inconclusive results (about 4%) are left out. The full list was thinned out, with actives kept by preference. A number with no mark means an inactive call. Cut-off read from the data, not from the text of the source: active = max response below about -50%; inconclusive = no clear call, values can overlap the other calls; inactive = above that.
molecular target: D(3) dopamine receptor (Homo sapiens) (UniProt P35462); assay: qHTS of D3 Dopamine Receptor Antagonist: qHTS; conditions: D3R cells, DiscoveRx beta-arrestin luminescence, antagonist mode; active compounds read low
Sequence (P35462 whole entry, looked up): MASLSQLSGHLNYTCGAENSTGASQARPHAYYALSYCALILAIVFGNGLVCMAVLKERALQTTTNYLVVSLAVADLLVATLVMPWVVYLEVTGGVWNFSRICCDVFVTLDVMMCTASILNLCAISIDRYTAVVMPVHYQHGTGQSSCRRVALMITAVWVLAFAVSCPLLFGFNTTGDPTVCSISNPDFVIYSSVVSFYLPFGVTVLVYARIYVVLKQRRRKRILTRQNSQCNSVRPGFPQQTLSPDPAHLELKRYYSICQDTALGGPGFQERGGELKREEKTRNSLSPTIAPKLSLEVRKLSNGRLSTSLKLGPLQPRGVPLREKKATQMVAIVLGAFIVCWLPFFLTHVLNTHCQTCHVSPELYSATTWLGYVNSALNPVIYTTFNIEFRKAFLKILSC
Summary of the method: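 Cells plated overnight at 1500 cells/well, then exposed to library compounds with dopamine controls for 90 minutes at 37 degrees C. DiscoveRx reagent added for 30–60 minutes at room temperature; luminescence read, quantitative HTS format.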
% is set by controls: 0 for no effect and ±100 for the full control effect.

Row | Compound | max response, negative = inhibition
1 | CN[C@H]1C[C@H]2c3cc(Oc4ccccc4C)ccc3CCN2C(=O)[C@H]1[C@H](C)O | 23.3%
2 | CC1(C(=O)Nc2cccc(Oc3ccccc3)c2)CCN1Cc1ccccc1Cl (centres undefined) | 11.7%
3 | Cc1ccc(SC(CC(=O)c2ccc(C(C)(C)C)cc2)C(=O)O)cc1 (centres undefined) | -80.7% (active)
4 | O=C(Nc1ccc(F)c([N+](=O)[O-])c1)C1CC(=O)N(Cc2ccccc2)C1 (centres undefined) | 16.3%
5 | C[C@@H]1CN([C@H](C)CO)S(=O)(=O)c2ccc(C#CC3CCCCC3)cc2O[C@H]1CN(C)C(=O)Cc1ccncc1 | -18.9%
6 | Cc1ccccc1C(OCC(O)CN1CCCCC1CCO)c1ccccc1 (centres undefined) | -53.3% (active)
7 | OCCNc1nc(Nc2ccc(Cl)c(Cl)c2)nc2ccccc12 | -28.2%
8 | COc1ccc(C(C(=O)NCc2ccccc2)n2c(=O)c(-c3ccccc3)nc3ccccc32)cc1 (centres undefined) | -3.74%
9 | CC1CCN(c2ccc([N+](=O)[O-])cc2C(N)=O)CC1 | 10.9%
10 | CC1(C(=O)NS(=O)(=O)c2cccc(F)c2)CCN1C(=O)c1cccc2ccccc12 (centres undefined) | -11.4%
11 | CCOc1ccc(CCN2C(=S)N([C@@H](CC(C)C)CN3CCC[C@@H]3CN3C(=S)NC[C@@H]3Cc3ccc(O)cc3)C[C@@H]2Cc2ccc(O)cc2)cc1 | 1.51%
12 | COc1ccccc1CNc1nc(Nc2ccccc2Cl)c2sccc2n1 | 51.2%
13 | CCSc1ncnc2c(C#N)c3n(c12)CCCCC3 | -10.2%
14 | CCOC(=O)C1CCCN(C(=O)c2ccc(C)c(F)c2)CC1 (centres undefined) | -26.1%
15 | Cc1cccc(N(C)C(=O)c2cc3c(=O)[nH]c4ccc(C)cc4c3s2)c1 | -15.8%
16 | COc1ccc(CC(=O)N/N=C/c2cc([N+](=O)[O-])cc(Br)c2O)cc1 | -79.9% (active)
17 | Cc1cc(C)n(-c2ccc3nncn3n2)n1 | 1.57%
18 | COc1cccc(NC(=O)[C@H](Cc2c[nH]c3ccccc23)NC(=O)[C@@H]2Cc3ccccc3CN2)c1 | 0%
19 | O=[N+]([O-])c1cc(Cl)cc(/C=N/NC(=S)Nc2cc(S(=O)(=O)N3CCOCC3)ccc2Cl)c1O | -50.3% (active)
20 | S=c1[nH]nc(-c2ccc(Cl)cc2)n1CC1CCCO1 (centres undefined) | -72% (active)
21 | Cc1cc2cc3c(cc2nc1SCC(=O)Nc1c(C)cccc1C)CCC3 | -74.6% (active)
22 | Cc1cccc(NC(=O)/C=C/c2ccc3c(c2)OCO3)n1 | -14.5%
23 | CS(=O)(=O)/C(C#N)=C/c1cccn1S(=O)(=O)c1ccc([N+](=O)[O-])cc1 | -13.9%

Row | Compound | max response, negative = inhibition
24 | O=C(NC1=CC(=O)c2ccccc2C1=O)c1ccccc1 | -88.8% (active)
25 | O=C(CCCNS(=O)(=O)c1cccc2nsnc12)NCCN1CCN(c2ccccc2F)CC1 | -84.7% (active)
26 | Cc1cc2nc(-c3ccc(F)cc3)c(Cc3ccsc3)n2c(C)c1Br | 28.2%
27 | CC1(C(=O)Nc2cccc3c2CCCC3)CCN1C(=O)CCc1ccc(Cl)cc1Cl (centres undefined) | 9.05%
28 | Cc1ccc(C(=O)N/C(=C/c2cccnc2)C(=O)O)cc1 | 0%
29 | Cc1cc(-c2n[nH]c(=S)n2/N=C/C(Br)=C/c2ccccc2)n[nH]1 | -70.4% (active)
30 | CC(C)(C)C(=O)NNC(=O)c1ccc(Oc2cc(Cl)cc(Cl)c2)o1 | 19.5%
31 | COC(=O)CNC(=O)c1ccccc1[N+](=O)[O-] | 16.4%
32 | O=C(COC(=O)CCc1c[nH]c2ccccc12)Nc1cccc(Cl)c1 | -6.82%
33 | CCNC(=O)C1(C)CCCN(Cc2noc(-c3ccccc3OC)n2)C1 (centres undefined) | 23.6%
34 | CCc1ccccc1NC(=O)[C@@H]1CCC(=O)N1C1OC(=O)c2c1ccc(OC)c2OC (some centres undefined) | -18.1%
35 | COc1cccc(-c2cnc(C(O)c3ccccc3OC)[nH]2)c1 (centres undefined) | 0%
36 | CCn1c(-c2ccncc2)n[nH]c1=S | 0.921%
37 | COc1ccc(C(=O)N2CCC(C(=O)Nc3ccc(C)cc3)CC2)cc1 | 9.09%
38 | Cc1ccc(CNS(=O)(=O)CCNC(=O)c2ccccc2)cc1 | 18.2%
39 | CN1C[C@@H](CO)O[C@@H](n2cnc3c(N4CCN(CCO)CC4)ncnc32)C1 | 2.48%
40 | CCCc1c(C)nc2scc(-c3ccc(Cl)cc3)n2c1=O | 3.72%
41 | Cc1nonc1C(=O)N/N=C/c1ccc(O)cc1 | 20.2%
42 | Cc1ccc(NC(=O)CN2CCc3ccccc3C2)cc1 | -84.2% (active)
43 | CN1CCN(CCCCOc2ccccc2-c2ccccc2)CC1 | -71% (active)
44 | c1ccc2c(c1)nnn2-c1ccncc1 | -16.5%
45 | CC1(C(=O)NCc2ccc3c(c2)OCO3)CCN1C(=O)Cc1cccs1 (centres undefined) | 27.8%
46 | CC1(C(=O)NS(=O)(=O)c2ccccc2)CCN1C(=O)C/C=C/c1ccccc1 (centres undefined) | -9.32%

Row | Compound | max response, negative = inhibition
47 | Cc1ccc2[nH]cc(CCNC(=O)C3CCCCC3)c2c1 | 11.6%
48 | C/C=C(\C)C(=O)NCCN1C2=NC[C@H](Cc3ccc(O)cc3)N2C[C@@H]1Cc1ccc(OC)cc1 | -17.1%
49 | CN(Cc1ccc(C(F)(F)F)cc1)C(=O)[C@H]1O[C@@H](n2cnc3c(N)ncnc32)[C@H](O)[C@@H]1O | 14.2%
50 | COC(=O)[C@]12CCCCC=C1N(Cc1ccccc1)C(=O)[C@H](CC(=O)NCc1ccc(C)o1)C2 | 0.174%
51 | Cc1cc(C)n2c(NCc3ccccc3)c(CC(C)C)nc2n1 | 5.03%
52 | Oc1ccc2ccccc2c1N=Nc1nccs1 | -67.4% (active)
53 | O=C1NC[C@H](CCCCN2C[C@H](Cc3ccccc3)N(Cc3ccccc3)C(=O)C2=O)N(CCc2ccc(O)cc2)C1=O | 2.36%
54 | CCCNC(=O)C[C@@H]1CC[C@@H]2[C@H](COC[C@H](O)CN2C(=O)c2cc(Cl)cc(Cl)c2)O1 | 13.7%
55 | CCCCNC(=O)C[C@@H]1C[C@@]2(C(=O)OCC)CCC=C2N(Cc2ccco2)C1=O | -17.5%
56 | Cc1ccc(N2CCN(S(=O)(=O)c3ccc(F)cc3)CC2)c(C)c1 | -54.7% (active)
57 | O=C(CSc1nnc(-c2ccco2)n1-c1ccccc1)NCCc1ccccc1 | -54.3% (active)
58 | Cn1c(Cc2cccc3ccccc23)nnc1SCC(=O)N1CCN(c2cccc(Cl)c2)CC1 | 0%
59 | CC(C)Cc1nc(N2CCOCC2)c(C#N)c2c1CCC2 | 36.7%
60 | C[C@H](NC(=O)CC[C@H]1O[C@@H](n2ccc(=O)[nH]c2=O)[C@H](O)[C@@H]1O)c1cccc2ccccc12 | -12.4%
61 | COc1ccc2[nH]cc(/C=C(/C#N)S(=O)(=O)c3ccccc3)c2c1 | -50.9% (active)
62 | O=S1(=O)CC(N2CCN(Cc3ccccc3F)CC2)CN1Cc1cn(Cc2ccccc2)nn1 (centres undefined) | 0%
63 | CC(=O)N1CCN(Cc2cc(=O)oc3cc(C)ccc23)CC1 | 10.4%
64 | CCc1nc2ccc(C(=O)NC3CCN(Cc4ccccc4)CC3)cn2c1N(C)CCN1CCOCC1 | 14%
65 | CC(C)(C)c1ccc(C(=O)NNC(=O)Cc2ccccc2)cc1 | -17.8%
66 | N#Cc1ccc(C(=O)Nc2nc(-c3cccs3)c(C(=O)C(F)(F)F)s2)cc1 | -58.8% (active)
67 | O=C(CCCn1c(=O)[nH]c2cc(Cl)ccc2c1=O)NCCN1CCN(c2ccccc2)CC1 | -29.2%
68 | CCCC(=O)N1CCC1(C)C(=O)Nc1ccc(-n2cncn2)cc1 (centres undefined) | -18.5%
69 | O=C(O)c1ccccc1/C=N/Nc1ccc(S(=O)(=O)Nc2ccc(Cl)cc2)cc1[N+](=O)[O-] | 6.67%

— PubChem BioAssay AID652054 (National Center for Advancing Translational Sciences (NCATS), 2013)
